# Reference: PMC4336329 (PLoS ONE, 2015)
# Out of some 310,000 compounds screened, about 2,200 (0.71%) showed an effect of 50% or more. The effect is printed as a negative number. The entries come from a sample that favours strong results as a whole.
# Molecular target: human ether-à-go-go-related gene (hERG) potassium channel (human, UniProt Q12809)
# Assay: primary screen, population patch clamp on CHO cells stably expressing hERG; higher = less effect of the substance
# human ether-à-go-go-related gene (hERG) potassium channel, sequence (Q12809 whole entry, looked up): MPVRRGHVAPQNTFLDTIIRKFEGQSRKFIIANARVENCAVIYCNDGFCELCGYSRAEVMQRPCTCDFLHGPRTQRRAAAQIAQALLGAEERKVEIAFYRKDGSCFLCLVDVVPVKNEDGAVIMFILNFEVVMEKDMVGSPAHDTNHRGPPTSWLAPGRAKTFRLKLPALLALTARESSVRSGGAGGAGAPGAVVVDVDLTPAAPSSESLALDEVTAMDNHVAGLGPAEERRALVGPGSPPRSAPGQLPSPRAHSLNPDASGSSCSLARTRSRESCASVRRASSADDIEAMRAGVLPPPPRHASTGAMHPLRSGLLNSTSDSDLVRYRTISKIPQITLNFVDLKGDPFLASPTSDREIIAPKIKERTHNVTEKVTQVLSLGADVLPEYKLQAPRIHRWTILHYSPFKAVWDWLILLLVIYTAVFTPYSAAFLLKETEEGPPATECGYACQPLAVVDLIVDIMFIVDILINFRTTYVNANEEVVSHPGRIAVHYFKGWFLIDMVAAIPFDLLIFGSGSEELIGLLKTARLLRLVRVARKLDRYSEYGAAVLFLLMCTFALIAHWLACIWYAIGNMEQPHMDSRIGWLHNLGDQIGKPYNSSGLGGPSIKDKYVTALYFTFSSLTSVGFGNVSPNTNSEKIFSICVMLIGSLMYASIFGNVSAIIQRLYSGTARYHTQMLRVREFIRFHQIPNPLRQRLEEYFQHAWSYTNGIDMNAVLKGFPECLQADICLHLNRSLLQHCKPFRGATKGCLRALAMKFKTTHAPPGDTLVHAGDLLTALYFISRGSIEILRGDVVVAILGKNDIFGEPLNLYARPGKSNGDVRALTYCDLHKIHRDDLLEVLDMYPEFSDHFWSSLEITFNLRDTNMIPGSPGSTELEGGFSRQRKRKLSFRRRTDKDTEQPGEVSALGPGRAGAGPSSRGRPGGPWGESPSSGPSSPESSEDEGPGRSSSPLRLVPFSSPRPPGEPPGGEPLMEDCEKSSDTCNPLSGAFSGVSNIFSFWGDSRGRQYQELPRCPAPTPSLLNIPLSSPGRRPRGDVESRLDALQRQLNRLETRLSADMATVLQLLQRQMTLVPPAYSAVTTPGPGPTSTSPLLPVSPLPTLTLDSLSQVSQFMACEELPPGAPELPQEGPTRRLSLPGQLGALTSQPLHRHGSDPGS
row,SMILES,"hERG current change (%, negative = inhibition) at 1uM [%]"
1,O=C(N/C(=C\c1ccc2c(c1)OCO2)C(=O)N1CCOCC1)c1cccs1,-18.7
2,CCC1CCCN1Cn1cnc2c([nH]c3ccc(OC)cc32)c1=O (stereo not shown),-35.8
3,CCCN1CCN(c2ccc([N+](=O)[O-])cc2C#N)CC1,-57.8
4,CC1CCCCN1C(=O)CN1CCC(c2nc3ccc(Cl)cc3[nH]2)CC1 (stereo not shown),1.51
5,COCCCn1c(=N)c(C(=O)NCC2CCCO2)cc2c(=O)n3ccccc3nc21 (stereo not shown),-44.3
6,COc1ccc(C(=O)NC2CC2)cc1OC1CCN(Cc2ccc(SC)cc2)CC1,-96.9
7,O=C(NCCc1ccccc1F)/C(=C/c1cccnc1)NC(=O)c1ccccc1,-3.24
8,Cc1cccc(NC(=O)CN2CCN(C(=O)C3CCCO3)CC2)c1C (stereo not shown),5.32
9,Cc1cc(C)n(CC(=O)c2ccc(Br)cc2)c(=O)c1C#N,-2.8
10,Cc1oc(-c2ccc(Cl)cc2)nc1CN1CCCN(C(=O)c2ccco2)CC1,-57.4
11,Cc1c(NC(=O)C(C)Oc2ccc(Br)cc2Cl)c(=O)n(-c2ccccc2)n1C (stereo not shown),-1.81
12,COc1ccc(OC)c(CN2CCN(Cc3cc(=O)oc4cc(O)ccc34)CC2)c1,-67
13,COc1cc(/C=N/NC(=O)c2ccccc2)ccc1O,-5.66
14,O=C(c1ccccc1Br)N1CCCC(c2nc(-c3cccs3)no2)C1 (stereo not shown),13.2
15,COCCNC(=O)c1cccc(OC2CCN(Cc3ccc(F)c(OC)c3)CC2)c1,4.26
16,COc1cccc(C(=O)C2CCCN(Cc3cccn3-c3cccnc3)C2)c1 (stereo not shown),-6.89
17,O=C(COc1ccc(Cl)cc1)N1CCN(Cc2ccccc2)CC1,3.32
18,COc1ccc(/C=C/CN2CCC(n3nccc3NC(=O)C3CCCC3)CC2)cc1,-92.1
19,O=C(NCCCCCCNC(=O)NCc1ccco1)NCc1ccco1,6.09
20,Cc1ccc(SCCC(=O)NCCSCc2ccccc2C)cc1,10.1
21,COc1ccc(C2C(C(=O)Nc3ccccc3OC)=C(C)Nc3nnnn32)c(OC)c1 (stereo not shown),7.88
22,CCCCC(c1nnnn1C1CCCC1)N1CCN(C2CCCC2)CC1.Cl (stereo not shown),-82
23,Cc1cc(NC(=O)CCC(=O)N(Cc2cccnc2)C(C(=O)NC(C)(C)C)c2ccccc2Cl)no1 (stereo not shown),14.7
24,Cc1cccc(C)c1NC(=O)CN1CCN(CC(=O)c2cc(C)n(C3CC3)c2C)CC1,-0.73
25,Nc1c(Cl)cc(C(=O)c2c3ccc([N+](=O)[O-])cc3[n+]([O-])n2CCC[NH3+])cc1Cl.O=C([O-])C(F)(F)F,1.56
